Test results published in PubChem BioAssay AID1347418 (Sanford-Burnham Center for Chemical Genomics, 2020).
Among all 1,300 compounds or so, about 750 (58%) were called active. The list shows a part of the results. Values without a mark were called inactive.

Biological target: Sulfhydryl oxidase 1 (Homo sapiens) (UniProt O00391)
Assay: inhibition of human sulfhydryl oxidase QSOX1 – biochemical, ROS-Glo H2O2 luminescence, HTS, primary screen (AID 1347418)
Conditions: recombinant QSOX1, ROS-Glo H2O2 luminescence; at 12.5 µM; hits give high values; active = any value above zero

Sequence of Sulfhydryl oxidase 1 (Homo sapiens) (O00391 whole entry, looked up): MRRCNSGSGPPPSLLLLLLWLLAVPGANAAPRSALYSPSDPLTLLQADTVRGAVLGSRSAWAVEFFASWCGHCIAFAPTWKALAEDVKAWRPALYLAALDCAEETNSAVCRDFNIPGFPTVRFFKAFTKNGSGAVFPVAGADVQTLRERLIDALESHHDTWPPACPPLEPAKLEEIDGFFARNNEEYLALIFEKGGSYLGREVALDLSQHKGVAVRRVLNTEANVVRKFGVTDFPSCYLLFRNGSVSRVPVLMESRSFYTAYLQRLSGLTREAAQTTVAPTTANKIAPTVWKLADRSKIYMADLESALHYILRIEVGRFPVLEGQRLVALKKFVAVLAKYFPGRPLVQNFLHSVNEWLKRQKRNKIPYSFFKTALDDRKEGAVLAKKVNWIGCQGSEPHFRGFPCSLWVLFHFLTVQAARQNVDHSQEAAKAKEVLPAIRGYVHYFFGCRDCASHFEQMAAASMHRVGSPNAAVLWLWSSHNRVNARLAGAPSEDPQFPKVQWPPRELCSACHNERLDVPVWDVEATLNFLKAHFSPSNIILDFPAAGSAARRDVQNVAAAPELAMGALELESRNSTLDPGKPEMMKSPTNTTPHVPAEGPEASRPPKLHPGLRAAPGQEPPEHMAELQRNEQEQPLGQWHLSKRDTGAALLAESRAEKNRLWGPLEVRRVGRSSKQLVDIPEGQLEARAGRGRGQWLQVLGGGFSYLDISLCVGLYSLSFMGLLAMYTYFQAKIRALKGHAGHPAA

SMILES	inhibition
CN(C)CCCN1c2ccccc2CCc2ccc(Cl)cc21	2.6% (active)
CNC[C@H](O)c1ccc(O)c(O)c1	8.4% (active)
Nc1nc(O)c2nc(Br)n(C3OC4COP(=O)(O)O[C@@H]4C3O)c2n1 (some centres undefined)	-4.7%
CN(C)CC[C@@H](c1ccc(Br)cc1)c1ccccn1	7.7% (active)
NC(=NCc1ccccc1)NC(=O)c1nc(Cl)c(N)nc1N	4.4% (active)
O=C(Nc1ccccc1)c1cc([N+](=O)[O-])ccc1Cl	1.2% (active)
CN(C)C(N)=NCCC[C@H](N)C(=O)O	0.3% (active)
C=C1C[C@@]23CC[C@H]4[C@@](C)(CCC[C@@]4(C)C(=O)O)[C@@H]2CC[C@]1(O)C3	-3.8%
NCCc1ccc(O)c(O)c1	8.1% (active)
Nc1ccc(-c2nc3ccc(-c4nc5ccc(N)cc5[nH]4)cc3[nH]2)cc1	44.6% (active)
COc1ccc(CCN(C)CCCC(C#N)(c2cc(OC)c(OC)c(OC)c2)C(C)C)cc1OC (centres undefined)	4% (active)
C[C@@H](CN1CCC(Cc2ccccc2)CC1)[C@@H](O)c1ccc(O)cc1	3.4% (active)
O=C(c1ccc2c(c1)OCCO2)N1CCCCC1	4.8% (active)
NCCS(=O)(=O)O	-4.9%
CCC1(C)CC(=O)NC1=O (centres undefined)	0.9% (active)
N=C(N)SCCc1ccc(CCSC(=N)N)cc1	-2.2%
Brc1ccc([C@H]2CN3CCSC3=N2)cc1	6.2% (active)
NC[C@@H]1O[C@H](c2ccccc2)Cc2c1ccc(O)c2O	11% (active)
Cc1ccc(S(=O)(=O)N[C@@H](Cc2ccccc2)C(=O)CCl)cc1	-8.2%
OC1(c2ccc(Cl)cc2)CCN(Cc2c[nH]c3ccccc23)CC1	-1.5%
CC(C)(C)C(=O)Oc1ccc(S(=O)(=O)Nc2ccccc2C(=O)NCC(=O)O)cc1	-1%
CN1CCN(C2Cc3ccccc3Sc3ccc(Cl)cc32)CC1 (centres undefined)	-2.3%
CC(C)COC(=O)OCN1C(=O)CN(CCN2CC(=O)N(COC(=O)OCC(C)C)C(=O)C2)CC1=O	2.6% (active)
CC(C)(Oc1ccc(CCNC(=O)c2ccc(Cl)cc2)cc1)C(=O)O	-3.3%
CC(C)NCC(O)COc1ccc(CCOCC2CC2)cc1 (centres undefined)	-0.5%

SMILES	inhibition
COC(=O)[C@H]1[C@H]2C[C@H]3c4[nH]c5ccccc5c4CCN3C[C@H]2CC[C@@H]1O	6.1% (active)
CN(C)C/C=C(/c1ccc(Br)cc1)c1cccnc1	2.7% (active)
COc1ccc2c(c1OC)C(=O)O[C@@H]2[C@H]1c2c(cc3c(c2OC)OCO3)CCN1C	-4.2%
NC1=NCC2c3ccccc3Cc3ccccc3N12 (centres undefined)	1.4% (active)
Cc1cn([C@H]2C=C[C@@H](CO)O2)c(=O)[nH]c1=O	0.2% (active)
N#Cc1cc([N+](=O)[O-])c2sc(C(N)=O)[n+]([O-])c2c1	2.3% (active)
COc1ccccc1N1CCN(CCCNc2c(C)c(=O)n(C)c(=O)n2C)CC1	7.4% (active)
Nc1nc(Nc2ccccc2)nc2c1ncn2[C@@H]1O[C@H](CO)[C@H](O)C1O (some centres undefined)	-2.6%
N[C@H](C(=O)O)[C@H](Cc1ccccc1)C(=O)O	0.5% (active)
CN1[C@@H](CC(=O)c2ccccc2)CCC[C@H]1C[C@H](O)c1ccccc1	4.3% (active)
NC(=O)c1cc[n+](CC2=C(C(=O)O)N3C(=O)[C@@H](NC(=O)[C@@H](c4ccccc4)S(=O)(=O)[O-])[C@H]3SC2)cc1	-1%
O=C(O)c1cc([N+](=O)[O-])ccc1NCCCc1ccccc1	2.3% (active)
CCCCCCC/C=C\CCCCCCCCC(=O)O	-3.4%
CC(C)C[C@H](NC(=O)C1OC1C(=O)O)C(=O)NCCCCN=C(N)N (some centres undefined)	10.1% (active)
NC(N)=NCc1cccc(I)c1	3.9% (active)
CN[C@H](CC(=O)O)C(=O)O	2.3% (active)
C[C@H]1O[C@@H](n2cc(F)c(=O)[nH]c2=O)[C@H](O)[C@@H]1O	4.5% (active)
O=C(Nc1ccncc1)c1cc([N+](=O)[O-])ccc1Cl	-4.2%
CC(N)C1CCC(C(=O)Nc2ccncc2)CC1 (centres undefined)	4.4% (active)
CC(=O)SC1CC2=CC(=O)CC[C@]2(C)C2CC[C@@]3(C)C(CC[C@@]34CCC(=O)O4)C12 (some centres undefined)	-4.3%
NC(=O)c1ncn([C@@H]2O[C@H](CO)[C@@H](O)[C@H]2O)c1O	-0.4%
NCCCCN=C(N)N	2.1% (active)
CC[C@@H](C)[C@H]1O[C@]2(CC[C@@H]1C)C[C@@H]1C[C@@H](C/C=C(\C)[C@@H](O[C@H]3C[C@H](OC)[C@@H](O[C@H]4C[C@H](OC)[C@@H](O)[C@H](C)O4)[C@H](C)O3)[C@@H](C)/C=C/C=C3\CO[C@@H]4[C@H](O)C(C)=C[C@@H](C(=O)O1)[C@]34O)O2	1.1% (active)
OC(CN1CCC(Cc2ccc(F)cc2)CC1)c1ccc(Cl)cc1 (centres undefined)	7.6% (active)
Cc1cc(NC(=O)Nc2ccc3c(ccn3C)c2)sn1	4% (active)

SMILES	inhibition
COc1ccc(-c2cc3ncc(C)n3c(Nc3ncccc3C(N)=O)n2)cc1OC	-0.2%
CN(C)CCOC(c1ccccc1)c1ccccc1	4.3% (active)
CCCC(C(=O)OCCN(CC)CC)(c1ccccc1)c1ccccc1	-0.5%
CCN1CCC[C@H]1CNC(=O)c1c(O)c(Cl)cc(Cl)c1OC	2.3% (active)
C[C@]12CCC(=O)C=C1CC[C@@H]1[C@@H]2[C@@H](O)C[C@@]2(C)[C@H]1CC[C@]2(O)C(=O)CO	-7.5%
COc1ccc2[nH]cc(CCNC(C)=O)c2c1	5.6% (active)
CC(N)(Cc1ccc(O)c(O)c1)C(=O)O (centres undefined)	2.4% (active)
Oc1ccc(/C=C/c2cc(O)cc(O)c2)cc1	23.2% (active)
C=C1N=C(N=NC2=C(S(=O)(=O)[O-])[C+]=C(S(=O)(=O)[O-])[C+]=C2)[C+](COP(=O)([O-])O)C(C=O)=C1O	-3.7%
Cc1cc(Cn2cnc3c2C[C@@H](C(=O)O)N(C(=O)C(c2ccccc2)c2ccccc2)C3)ccc1N	0%
N=C(N)c1ccc(OCCCCCOc2ccc(C(=N)N)cc2)cc1	1.1% (active)
OCCN1CCN(CCCN2c3ccccc3C=Cc3ccccc32)CC1	6.4% (active)
CCCn1c(=O)c2[nH]c(-c3ccc(S(=O)(=O)O)cc3)nc2n(CCC)c1=O	-0.7%
Nc1nc2c(cnn2CCc2ccccc2)c2nc(-c3ccco3)nn12	1.8% (active)
N#CC(=C(\N)Sc1ccccc1N)/C(C#N)=C(/N)Sc1ccccc1N	44.1% (active)
CC1=C(/C=C/C(C)=C/C=C/C(C)=C\C(=O)O)C(C)(C)CCC1	-3%
C[C@H](O)C(=O)C1=Nc2c(nc(N)[nH]c2=O)NC1	0.2% (active)
NC(=O)c1ccccc1	7.2% (active)
CNc1ncnc2c1ncn2[C@H]1C[C@H](OP(=O)(O)O)[C@@H](COP(=O)(O)O)O1	-3.3%
CN1CC(O)C(O)C(O)C1CO (centres undefined)	3.8% (active)
CCCCCCCCCCCCCCCCCCOC[C@H](COP(=O)([O-])OCC[N+](C)(C)C)OC	3.3% (active)
CN1CCc2ccccc2Cc2[nH]c3ccccc3c2CC1	6.3% (active)
CC(C)COCC(CN(Cc1ccccc1)c1ccccc1)N1CCCC1 (centres undefined)	9.6% (active)
N[C@@H](Cc1cnc[nH]1)C(=O)O	1.5% (active)
O=NN(CCCl)C(=O)NCCCl	-3.4%

SMILES	inhibition
Oc1ccc(-c2nc(-c3ccc(F)cc3)c(-c3ccncc3)[nH]2)cc1	31.8% (active)
O=c1[nH]c2cc([N+](=O)[O-])c([N+](=O)[O-])cc2[nH]c1=O	2.2% (active)
C[C@H]1CC2C3CCC4=CC(=O)C=C[C@]4(C)[C@@]3(Cl)[C@@H](O)C[C@]2(C)[C@@]1(O)C(=O)CO (some centres undefined)	8.8% (active)
NCCCNCCSP(=O)(O)O	1.1% (active)
O=c1cc(-c2ccccc2)[nH]c2nc(Cl)ccc12	-0.2%
CC(C)OC(=O)C(C)(C)Oc1ccc(C(=O)c2ccc(Cl)cc2)cc1	-0.6%
CC(=O)[C@H]1CC[C+]2C3CC=C4C[C@@H](OS(=O)(=O)[O-])CC[C@]4(C)C3CC[C@@]21C (some centres undefined)	1.8% (active)
COc1cc2c(c(OC)c1OC)-c1ccc(OC)c(=O)cc1[C@@H](NC(C)=O)CC2	1.3% (active)
C#C[C@]1(O)CC[C@H]2[C@@H]3CCC4=Cc5oncc5CC4(C)[C@H]3CCC21C (some centres undefined)	3.6% (active)
C=CCn1c(=O)c2c(nc(-c3ccc(S(=O)(=O)O)cc3)n2C)n(C)c1=O	-0.9%
O=C(O)CNC(=O)C(CS)Cc1ccccc1 (centres undefined)	-1.4%
Cn1cnc2c(NCc3ccccc3)nc(NCCO)nc21	1.3% (active)
NC(=O)c1cnccn1	0.9% (active)
COc1cc2nc(N(C)CCCNC(=O)C3CCCO3)nc(N)c2cc1OC (centres undefined)	1.1% (active)
CNc1ncnc2c1ncn2[C@@H]1O[C@H](CO)[C@H](O)C1O (some centres undefined)	-6.8%
Cn1cc(C(=O)OCC2CCN(CCNS(C)(=O)=O)CC2)c2ccccc21	-2.2%
CCN(CC)CCCCCCCCOC(=O)c1cc(OC)c(OC)c(OC)c1	6.2% (active)
CC(=O)[C@@]1(O)CC[C@H]2[C@@H]3CCC4=CC(=O)CC[C@]4(C)[C@H]3CC[C@@]21C	-1%
C[C@H](NC(=O)/C(C#N)=C/c1ccc(O)c(O)c1)c1ccccc1	24.4% (active)
Cc1cccc(C2CN(C)CCc3c2cc(O)c(O)c3Cl)c1 (centres undefined)	25% (active)
O=Nc1c(-c2c(O)[nH]c3cc(Br)ccc23)[nH]c2ccccc12	27.6% (active)
COC1=C(OC)C(=O)c2ccccc2C1=O	6.2% (active)
Cc1ccc(=O)n(-c2ccccc2)c1	0.9% (active)
Cc1nc(N=Nc2ccc(C(=O)O)cc2)c(COP(=O)(O)O)c(C=O)c1O	0.9% (active)
